AMA1-RON2 inh = AMA1-RON2 (P. falciparum) interaction inhibition; 360,000 tested, 0.2% active; Potency, µM (series often up to 58.2 µM), usual class: inhibitors; AlphaScreen AMA1-biotinylated RON2 peptide binding; further: nearly all actives have a fitted effect of over 45% in size
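AMA1 (3D7) with his tag at 25 nM final met compounds first, then biotinylated RON2 peptide at 25 nM; detection used donor plus acceptor beads, 10 µg/mL apiece, read by AlphaScreen after 30 min at room temperature.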
AmpC no deterg = blocks E. coli AmpC beta-lactamase in detergent-free assay. AmpC nitrocefin hydrolysis, absorbance 480 nm, 0.0001% Triton. AID 485341. Potency, µM (doses to about 57.1 µM), hits mostly inhibitors. 330,000 tested, 0.52% active. P00811; further: nearly all actives have a fitted effect of over 20% in size
Target sequence (P00811 whole entry, looked up): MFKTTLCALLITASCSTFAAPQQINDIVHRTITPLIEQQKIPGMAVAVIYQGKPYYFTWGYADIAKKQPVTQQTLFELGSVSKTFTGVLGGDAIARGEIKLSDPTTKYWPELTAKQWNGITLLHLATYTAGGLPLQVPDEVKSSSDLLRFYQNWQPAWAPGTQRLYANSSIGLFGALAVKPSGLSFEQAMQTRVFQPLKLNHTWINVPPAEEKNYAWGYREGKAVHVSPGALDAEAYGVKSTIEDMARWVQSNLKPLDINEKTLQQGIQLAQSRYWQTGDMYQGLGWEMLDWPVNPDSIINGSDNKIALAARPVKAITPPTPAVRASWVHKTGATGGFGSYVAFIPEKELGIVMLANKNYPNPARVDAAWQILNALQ
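20 mM phosphate pH 7.0 + 0.01% (detergent screen) or 0.0001% Triton X-100; 5.3 nM AmpC reagent; cpd preinc 15 min RT; nitrocefin (800 uM stock) to start; A480 q20 s × 4 min; Activity was normalised to no-enzyme and no-compound control wells.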
NS1 inh = blocks influenza NS1 protein function. 270,000 tested, 0.4% active. Potency, µM (doses to about 46.1 µM). AID 2326; calls by dose curve; further: actives are rising curves; nearly all actives have a fitted effect of over 50% in size
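Compounds were scored for reversing the slow growth caused by influenza A NS1 in S. cerevisiae, measured by optical density at 600 nm. Assay medium contained 2% galactose at pH 6.0; NS1-free yeast of the same strain were the positive control.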
AmpC detergent = inhibitors of E. coli AmpC beta-lactamase with detergent; AmpC hydrolysis of nitrocefin, absorbance 480 nm, 0.01% Triton; P00811; 370,000 tested, 0.041% active; AID 485294; Potency, µM (series often up to 114 µM), hits mostly inhibitors; further: nearly all actives have a fitted effect of over 25% in size
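20 mM phosphate pH 7.0 + 0.01% (detergent screen) or 0.0001% Triton X-100; 5.3 nM AmpC reagent; cpd preinc 15 min RT; nitrocefin (800 uM stock) to start; A480 q20 s × 4 min; Activity was normalised to no-enzyme and no-compound control wells.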
Flu NS1 inh = validation of influenza NS1 protein function inhibitors. shares compounds with NS1 inh. influenza NS1 function cell assay, 15-point titration. activity change, negative = inhibition, % at 32.9 µM. 1,400 tested, under 10 active. AID 492980; calls by dose curve
Flu PR8 replic = influenza NS1 inhibitors: inhibition of influenza A/PR/8/34 replication | AID 504647 | shares compounds with NS1 inh | MDCK infected influenza A/PR/8/34, virus titer TCID50; hits give low values | virus titer (log TCID50), log10 TCID50 at 5 µM | 95 tested, 30% active; call rule not given here
Large screens that a line does not name were inactive (follow-up assays come after a bar, where shown). Only some compounds are listed: those with a hit (about 0.86% of all), similar ones and a draw of the others. Unless noted, the call rests on the fitted dose curve; in most records, active means well fitted curve in the direction sought with a large enough effect; inconclusive means small, poorly fitted or top-dose-only effect, or another doubt; inactive means no such curve, though single readings can be large; an effect the other way counts as inactive or inconclusive.

Nc1nc(-c2ccco2)c(-c2ccco2)s1	none
CC(C)(C)SC(=O)C[C@@H]1NS(=O)(=O)OC2CCCCC21 (stereo not given in full)	AmpC detergent inconclusive
CCN(C(=O)c1cc2cc(Br)cc(OC)c2oc1=O)c1ccccc1	none (no result: AMA1-RON2 inh, AmpC no deterg, NS1 inh)
CCOc1ccc(Cl)cc1-c1cc(C(=O)Nc2ccc(F)cc2)[nH]n1	none (no result: AmpC no deterg, NS1 inh, AmpC detergent)
Oc1cccc(-c2ccc3nccn3c2)c1	none (no result: AmpC no deterg, NS1 inh, AmpC detergent)
Cn1cnc(S(=O)(=O)N2CCCC(C(=O)NCc3ccc(F)cc3)C2)c1 (stereo not given)	none (no result: AMA1-RON2 inh, AmpC no deterg, NS1 inh)
Cn1cccc1C(=O)NC(=O)COC(=O)c1ccc(O)cc1	NS1 inh 10µM | Flu NS1 inh inactive
O=C(CNC1CCCCCC1)Nc1ccc(N2CCCC2)cc1	AmpC detergent inconclusive (no result: AMA1-RON2 inh)
O=C(Nc1ccc2c(c1)CCC2)c1cccc(S(=O)(=O)N2CCN(c3ccccc3)CC2)c1	NS1 inh 12.6µM | Flu NS1 inh inactive
Cc1cc(-c2ccc(NC(=O)[C@@H]3CCCC[C@@H]3C(=O)O)c(C)c2)ccc1NC(=O)[C@@H]1CCCC[C@@H]1C(=O)O	NS1 inh 3.98µM | Flu NS1 inh inconclusive
Cc1cc(C)cc(NC(=O)CSc2nc3c(oc4ccccc43)c(=O)n2-c2ccccc2)c1	NS1 inh 5µM, AmpC detergent inconclusive | Flu NS1 inh inconclusive
O=S(=O)(c1ccccc1)N(CC1CO1)c1cccc2ccccc12 (stereo not given)	none
COc1ccccc1C(=O)N(Cc1sccc1C)C1CCS(=O)(=O)C1 (stereo not given)	NS1 inh 3.2µM | Flu NS1 inh inactive
Cc1ccc(CNC(=O)CN(c2cc(C)cc(C)c2)S(=O)(=O)c2c(C)noc2C)cc1	none (no result: AMA1-RON2 inh, AmpC no deterg, NS1 inh)
C/C(=N\NC(N)=S)c1ccc2c(c1)OCCO2	none
Cc1ccc(-n2c(O)c(/C=N/Nc3ccc(S(=O)(=O)N4CCOCC4)cc3[N+](=O)[O-])c3ccccc3c2=O)c(C)c1	NS1 inh 2.51µM, AmpC detergent inconclusive | Flu NS1 inh inactive
Cc1cc(/C=N/NC(N)=S)c(C)n1-c1ccc(Cl)c(Cl)c1	AmpC no deterg inconclusive
CCOC(=O)c1ccc(NC(=O)NCCOCCn2c(=O)oc3ccccc32)cc1	none (no result: AMA1-RON2 inh, AmpC no deterg, NS1 inh)
O=C(C1=NN(c2ccccc2)C2C(=O)N(c3ccccc3)C(=O)C12)c1ccccc1 (stereo not given)	NS1 inh inconclusive
NNC(=O)c1cccc(S(=O)(=O)Nc2cccc(C(F)(F)F)c2)c1	none
O=C(Nc1cccc(S(=O)(=O)NCc2ccco2)c1)c1cc(-c2ccc(F)cc2)nc2ccccc12	NS1 inh inconclusive
CCCCCCn1c(COc2ccccc2F)nnc1SCC(=O)c1c(N)n(C)c(=O)n(C)c1=O	NS1 inh inconclusive (no result: AMA1-RON2 inh) | Flu NS1 inh inactive
CCOc1cc(N2CCOCC2)c(OCC)cc1NC(=O)Cc1cccc2ccccc12	NS1 inh 12.6µM | Flu NS1 inh inactive
COc1ccc(C(c2nnnn2C2CCCCC2)N2CCN(c3ccc(OC)cc3)CC2)cc1 (stereo not given)	AMA1-RON2 inh inconclusive
O=C(N/N=C/C=C\c1ccccc1[N+](=O)[O-])c1cc(-c2ccccc2)nc2ccccc12	NS1 inh 7.08µM | Flu NS1 inh inactive
NC(=O)C1CCN(C(=O)CC2(CC(=O)O)CCCCC2)CC1	none (no result: NS1 inh)
Cc1ccc(-c2cc(C(=O)Nc3ccc(S(=O)(=O)Nc4nc(C)cc(C)n4)cc3)c3ccccc3n2)cc1	NS1 inh 14µM | Flu NS1 inh inactive
Cc1cc2nc(CCN(C(=S)NCC(C)C)C3CCCC3)[nH]c2cc1C	none
Cc1cc(-c2nnc3n2N=C(c2ccc(-c4ccccc4)cc2)CS3)n[nH]1	NS1 inh 3.2µM | Flu NS1 inh inconclusive
CC1C(=O)Nc2ccc(S(=O)(=O)N3CCN(c4cccc(C(F)(F)F)c4)CC3)cc2NC1=O (stereo not given)	AmpC detergent inconclusive
Cc1ccc(N(CC(=O)Nc2cccc(C)c2)S(=O)(=O)c2cccc3nonc23)cc1	NS1 inh 7.1µM | Flu NS1 inh inactive | Flu PR8 replic inactive
CC1Cc2nc(SCC(=O)Nc3nccs3)n(Cc3ccccc3)c(=O)c2S1 (stereo not given)	NS1 inh 20µM | Flu NS1 inh inactive
COc1cccc(CNC(=O)CN2C(=O)CSc3ccc(S(=O)(=O)N4CCCC4)cc32)c1	none (no result: NS1 inh)
c1cc(N2CCCC2)ccc1C(c1nnnn1C1CCCCC1)N1CCOCC1 (stereo not given)	NS1 inh 11.2µM, AmpC detergent inconclusive | Flu NS1 inh inactive
COc1ccc(S(=O)(=O)N2CCOC2CNC(=O)C(=O)NCCc2c[nH]c3ccccc23)cc1C (stereo not given)	NS1 inh 14µM | Flu NS1 inh inactive
Cc1ccc(NC(=O)CN(C)C(=O)C2CSC3(C)CCC(=O)N23)cc1 (stereo not given)	none (no result: AmpC no deterg, NS1 inh, AmpC detergent)
CCCCOc1cccc(C(=O)Nc2cc(NC(=O)c3ccco3)ccc2OC)c1	none (no result: AMA1-RON2 inh, AmpC no deterg, NS1 inh)
Cc1csc(CN(C)C(=O)CC2C(=O)NCCN2Cc2ccc(Cl)c(F)c2)n1 (stereo not given)	none
Cc1ccc(Sc2ncccc2C(=O)O)cc1C	NS1 inh inconclusive | Flu NS1 inh inactive
COCCCNC(=O)c1c(N)n(/N=C/c2cccnc2)c2nc3ccccc3nc12	AmpC detergent inconclusive
O=C(c1ccccc1)N1CCC(CC2CC(c3cccc(Br)c3)=NO2)(C(=O)NCC2CCCCC2)CC1 (stereo not given)	NS1 inh inconclusive
CCC(C)c1c(O)nc(SCC(=O)c2ccccc2)[nH]c1=O (stereo not given)	NS1 inh 4.5µM | Flu NS1 inh inactive
C/C(=N\NC(=S)Nc1ccc(C)c(C)c1)c1ccc(N2CCOCC2)cc1	NS1 inh 7.9µM, AmpC detergent inconclusive | Flu NS1 inh inconclusive
C#CCn1c(=NC(=O)c2cc(Cl)sc2Cl)sc2cc(S(N)(=O)=O)ccc21	NS1 inh 10µM | Flu NS1 inh inactive
O=S(=O)(Nc1ncnc2c1oc1ccccc12)c1ccc(Cl)s1	NS1 inh 1.1µM, AmpC detergent inconclusive | Flu NS1 inh inactive
O=C(Nc1cccc(S(=O)(=O)NC2=NCCCCC2)c1)c1cc(-c2ccc(Cl)cc2)nc2ccccc12	AmpC no deterg inconclusive, NS1 inh 11µM | Flu NS1 inh inactive
Cc1ccc(Cl)cc1-n1c(=O)cc(N2CCN(C(=O)c3ccco3)CC2)[nH]c1=O	none
CCn1nc([N+](=O)[O-])c(C(C#N)c2nc3ccccc3n2C)c(Cl)c1=O (stereo not given)	none
Cc1ccc(S(=O)(=O)N2CCC(=O)N(C(COCc3ccc(Cl)cc3Cl)Cc3ccccc3)CC2)cc1 (stereo not given)	NS1 inh inconclusive | Flu NS1 inh inactive | Flu PR8 replic 7.5
COc1ccc(N=Nc2nc(-c3ccccc3)c(-c3ccccc3)[nH]2)cc1	AMA1-RON2 inh inconclusive
